# From PubChem BioAssay
# This is a sample that favours compounds with a hit; in the whole collection about 0.52% have one here.
# PINK1 modulator: A Quantitative High throughput Screen to Identify Chemical Modulators of PINK1 Expression; PINK1 immunofluorescence, high-content cytometry, 24 h; Potency, µM (highest dose often 76.6 µM), hits mostly activators; hit rate 0.2% among 410,000; AID 624263, 2012; active means well fitted activation curve with a large enough effect; inconclusive means small, poorly fitted or top-dose-only effect; cell line not stated here; further: nearly all actives have a fitted effect of over 65% in size
#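 A stable cell line was treated with compounds at 5 concentrations for 24 hours, with CCCP as control. PINK1 levels and mitochondrial localization were measured by immunofluorescence with mitochondrial, cell and nuclear markers after fixation, read by laser-scanning cytometry.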
# Vif-A3F inh: qHTS for Inhibitors of Vif-A3F Interactions: qHTS; HeLa A3F-eYFP + Vif (tagged APOBEC3F with the HIV-1 protein that degrades it), YFP fluorescence increase; Potency, µM (doses to about 46.1 µM); hit rate 0.2% among 390,000; AID 602313, 2012; further: nearly all actives have a fitted effect of over 65% in size
#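 Fluorescence increase (Ex 488/Em 500-530) after overnight compound treatment at 37 deg C flags inhibition of Vif-driven A3F-eYFP loss in stable HeLa A3F-eYFP/Vif cells seeded overnight beforehand.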
# Epigenetic derep: Quantitative High-Throughput Screen for Regulators of Epigenetic Control; murine LDR cells, GFP reporter derepression, 30 h; Potency, µM (doses to about 53.9 µM), actives largely listed as activators; hit rate 0.2% among 280,000; AID 1865, 2009; further: nearly all actives have a fitted effect of over 60% in size
#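 GFP-positive cell count by laser-scanning cytometry (objects 20–120 um) after 30 h, 37 C compound exposure of murine LDR cells; reporter is CMV-GFP integrated at a silenced locus, inducible by HDAC or DNMT inhibitors.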
# Vif-A3G inh: qHTS for Inhibitors of Vif-A3G Interactions: qHTS. hit rate 0.076% among 410,000. Potency, µM (doses to about 46.1 µM), usual class: inhibitors. HeLa A3G-eYFP + Vif (tagged APOBEC3G with the HIV-1 protein that degrades it), YFP fluorescence, overnight. DNA dC->dU-editing enzyme APOBEC-3G (Homo sapiens), Q9HC16; further: nearly all actives have a fitted effect of over 60% in size
# Target sequence (Q9HC16 whole entry, looked up): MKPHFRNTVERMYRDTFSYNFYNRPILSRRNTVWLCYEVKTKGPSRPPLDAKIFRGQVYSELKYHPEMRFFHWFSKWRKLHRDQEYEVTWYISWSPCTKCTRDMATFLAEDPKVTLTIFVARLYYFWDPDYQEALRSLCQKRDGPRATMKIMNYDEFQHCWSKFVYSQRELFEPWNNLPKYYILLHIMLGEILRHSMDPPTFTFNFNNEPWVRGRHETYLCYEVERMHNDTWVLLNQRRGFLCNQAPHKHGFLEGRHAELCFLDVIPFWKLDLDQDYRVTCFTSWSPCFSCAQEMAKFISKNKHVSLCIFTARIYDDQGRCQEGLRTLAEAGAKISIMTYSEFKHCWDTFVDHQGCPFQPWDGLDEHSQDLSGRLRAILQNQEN
#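 HeLa cells stably expressing Vif and C-terminally eYFP-tagged A3G, seeded overnight at 37 deg C, then exposed to compound by pintool overnight at 37 deg C. Rise in yellow fluorescence (Ex 488/Em 500-530, Acumen) marks blocked Vif-driven A3G degradation.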
# Hits are given with their value; 0 = inactive; ? = inconclusive; - = not tested or not shown; ! = not confirmed by another sample. Unless noted, the call rests on the fitted dose curve; in most records, active means well fitted curve in the direction sought with a large enough effect; inconclusive means small, poorly fitted or top-dose-only effect, or another doubt; inactive means no such curve, though single readings can be large; an effect the other way counts as inactive or inconclusive.
SMILES,PINK1 modulator,Vif-A3F inh,Epigenetic derep,Vif-A3G inh
CCn1c2ccccc2c2c3ncc4cccn4c3ccc21,0,25µM,0,?
CC(=O)OCc1cnc(C)c2oc(=O)c(C(=O)Nc3ccc(F)cc3C)cc12,0,0,0,0
O=C1c2cccc3c([N+](=O)[O-])ccc(c23)C(=O)N1c1nccs1,0,?,?,?
Cc1ccc2nc(/C(C#N)=C\c3ccc(N4CCOCC4)o3)[nH]c2c1,11µM,0,14µM,?
N#Cc1ccc(Oc2cccc3cccnc23)c([N+](=O)[O-])c1,0,0,-,0
CCOCCCNc1nc2c(C)cccn2c(=O)c1/C=C1\SC(=S)N(CC(C)C)C1=O,0,?,0,0
COc1ccc(Br)cc1/C=N/NC(=O)c1cc(Br)ccc1O,-,-,0,-
COC(=O)[C@@H]1CCCN1Cc1ccc2c(c1)CN(Cc1coc3ccccc3c1=O)CCO2,0,-,-,-
Cc1ccc2nc(/C(C#N)=C\c3ccc(Oc4ccc([N+](=O)[O-])cn4)cc3)[nH]c2c1,0,0,0,0
O=C(NNC(=S)NC(=O)c1ccccc1[N+](=O)[O-])c1ccccc1O,28µM,0,0,0
Cc1cc(-c2ccnc(-n3ncc(C(=O)NCC4COCCO4)c3C)n2)c(C)s1 (stereo unspecified),0,-,-,-
COC(=O)c1c(OCc2ccccn2)cc(=O)n2c1CCN(Cc1ccc3c(c1)CCCN3C)CC2,0,-,-,-
CCS(=O)(=O)N1CCc2cc(C(=O)N3CCN(c4cccc(C(F)(F)F)c4)CC3)ccc21,0,0,0,13µM
C(=C\c1ccncc1)/c1ccncc1,0,0,0,0
Cc1ccccc1CN1CCN(Cc2ccccc2C(F)(F)F)CC1,10µM,0,0,0
Cc1nc2cc(NC(=O)[C@@H]3C[C@@H](Sc4ccccn4)CN3Cc3cccc(Cl)c3)ccc2s1,0,-,-,-
CCN(CC)c1ccc(/C=C/c2ccc3ccccc3n2)cc1,?,-,-,0
CC(=O)c1ccccc1-c1ccc2c(c1)CC(CNC(=O)c1ccnc(Cl)c1)O2 (stereo unspecified),0,-,-,-
Cc1cc(C)cc(NC(=O)Cn2cc(C(=O)C3CCCCC3)c3ccccc32)c1,0,7.1µM,0,?
CC(=O)Nc1ccc(S(=O)(=O)Nc2nc3ccccc3nc2Nc2ccc(N)cc2)cc1,0,13µM,0,0
Oc1[nH]c2ccccc2c1N=NC(=S)N1CCOCC1,0,0,4µM,0
CCOC(=O)CC1C(=O)NCCN1c1nc2c(C)cccn2c(=O)c1/C=C1\SC(=S)N(CC(C)C)C1=O (stereo unspecified),-,-,7.9µM,-
O=C(CCNC(=O)c1ccc([N+](=O)[O-])cc1)Nc1ccccc1N1CCCC1,0,0,-,0
COC(=O)c1cccc(C(=O)N2CCc3c(C(=O)OC)c(OCc4ccccn4)cc(=O)n3CC2)c1,0,-,-,-
CCCSc1nnc(NC(=O)Nc2ccc(C)cc2)s1,0,0,0,0
SMILES,PINK1 modulator,Vif-A3F inh,Epigenetic derep,Vif-A3G inh
COc1ccccc1C(=O)N1CCOc2ccc(C(C)(O)CCn3cccn3)cc2C1 (stereo unspecified),0,-,-,-
Cc1ccc(NC2=C(Cl)C(=O)OC2OC(=O)c2ccccc2)c(C)c1 (stereo unspecified),0,0,16µM,0
Cc1cc(=O)[nH]c(SCC(=O)Nc2ccc(F)cc2)c1C#N,0,0,0,0
Cc1nn(-c2ccc(F)cc2)c(C)c1CNC(=O)c1ccc(-n2cc(NC(=O)c3ccoc3)cn2)cc1,0,-,-,-
Cc1nc(C)c(CC(=O)N2CCOc3ccc(CN4CCN(c5ccccn5)CC4)cc3C2)s1,0,-,-,-
Cc1ccccc1C(=O)Nc1nc(-c2ccc(Br)cc2)ns1,25.1µM,0,0,0
CC1CCCC/C1=N\NC(=S)Nc1cccnc1 (stereo unspecified),0,0,0,0
Cc1cccc(C)c1OCC(=O)Nc1nonc1-c1ccc(Br)cc1,?,-,0,-
COc1cc(-c2cnc3ccccc3c2)cc2c1OCCN(C(=O)CCn1nc(C)cc1C)C2,0,-,-,-
CCN1/C(=C/c2ccc3cccc(C)c3[n+]2CC)Sc2ccccc21,3.98µM,0,?,?
N#C/C(=N\Nc1cccc(C(F)(F)F)c1)C(=O)c1ccsc1,11µM,0,0,0
O=C(NCCc1ccccn1)C1CC12CCN(C(=O)c1ccc(F)cc1Cl)CC2 (stereo unspecified),0,-,-,-
COc1ccc(/C=C(\C#N)c2nc(-c3cc4c(ccc5ccccc54)oc3=O)cs2)cc1O,0,0,13µM,0
Cc1ccc2nc(N/N=C/c3ccccc3F)nc(-c3ccccc3)c2c1,0,0,0,0
O=[N+]([O-])c1ccc(Oc2cccc3cccnc23)c([N+](=O)[O-])c1,0,?,12.6µM,10µM
N#C/C(=C\c1ccc(N2CCOCC2)o1)C(=O)NCCc1ccccc1,0,22µM,0,0
O=Cc1ccc(N2CCCC2)c([N+](=O)[O-])c1,0,?,0,0
Cc1csc(NC(=O)c2sc3nc(-c4cccs4)ccc3c2N)n1,-,22µM,?,?
O=S(=O)(Nc1nc2ccccc2nc1Nc1ccc2c(c1)OCCO2)c1cccs1,0,11.2µM,0,0
Cc1cnc(C)c(-c2cccc3c2OC(CNC(=O)C[C@@H]2C[C@@H](C)NC(=S)N2)C3)n1 (stereo partly specified),0,-,-,-
COC(=O)c1cc(Nc2nc3ccccc3nc2NS(=O)(=O)c2ccc(C)cc2)ccc1Cl,0,11µM,0,0
CC(=O)N1N=C(c2ccc(NS(C)(=O)=O)cc2)CC1c1ccc2nccnc2c1 (stereo unspecified),0,0,0,0
CCOC(=O)C1CCN(Cc2ccc(O)c3ncccc23)CC1,25µM,0,5.6µM,0
COc1ccc(C2=NNC(=Nc3cc(S(=O)(=O)N(C)C)ccc3C)SC2)c(OC)c1,2.8µM,0,0,0
Cc1cc(C)c2cc3c(N)c(C(=O)Nc4c(C)[nH]c(=O)[nH]c4=O)sc3nc2c1,?,22.4µM,0,?
SMILES,PINK1 modulator,Vif-A3F inh,Epigenetic derep,Vif-A3G inh
CCc1cc2c(N=Nc3c(O)[nH]c4ccccc34)ncnc2s1,?,?,22µM,0
COCC1CCCN(Cc2ccc3c(c2)CN(C(=O)c2cc(-c4ccccc4)n[nH]2)CCO3)C1 (stereo unspecified),0,-,-,-
COc1ccccc1C1CN(CCNC(=O)c2cnsn2)Cc2ccccc2O1 (stereo unspecified),0,-,-,-
O=C(NC1CCCCC1)C(c1ccc(F)cc1)N(Cc1ccco1)C(=O)Cn1nnc2ccccc21 (stereo unspecified),14µM,0,0,0
COC(=O)c1cc(=O)n(Cc2cccs2)c(=Nc2ccccc2)s1,0,0,18µM,0
CC(C)Oc1ccc(C(=O)NCC2Cc3cc(F)cc(-c4cnccn4)c3O2)cc1 (stereo unspecified),0,-,-,-
COc1ccc2c(c1)CCc1cnc(-n3ncc(C(=O)N(C)CCc4ccccn4)c3C)nc1-2,0,-,-,-
O=C(c1ccccc1)C1C(=O)c2ccccc2C1=O,0,35µM,?,?
Cc1ccc2[nH]cc(/C=C/c3cc[n+](C)cc3)c2c1,3.5µM,?,-,?
CN(C)c1nc2cc3c(cc2cc1CN(CC1CCCO1)C(=O)/C=C/c1cccs1)OCO3 (stereo unspecified),0,-,-,-
CCN1C/C(=C/c2ccc(N3CCOCC3)cc2)C(=O)/C(=C/c2ccc(N3CCOCC3)cc2)C1,0,25µM,?,10µM
CCc1c(C)nc(SCC(=O)c2cccs2)c(C#N)c1C,0,?,0,13µM
